# Bioassay records as filed in PubChem.
# TPT1 inhibitor: Candida albicans TPT1 enzyme inhibitors, primary screen, biochemical, fluorescence polarization | tRNA 2'-phosphotransferase TPT1 (Candida albicans SC5314) | recombinant caTPT1, FP RNA substrate dephosphorylation | inhibition, % at 5 µM | actives 0.81% (n = 300,000) | AID 1962, 2009;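 active means inhibition above the mean of all tested compounds plus 3 SD, set per screening campaign, cut at about 24% in these data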;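 further: plate controls were DMSO alone for no effect and ferristatin control at 100 nM for full effect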
# SKKanGAS inh: S. pyogenes SKKanGAS growth inhibitors in kanamycin, primary screen, streptokinase expression inhibitor project, SKKanGAS strain, BacTiter-Glo luminescence. 6 h. inhibition, % at 7.5 µM. actives 1.3% (n = 300,000). AID 1662, 2009;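 active means mean replicate score, as percent of positive control median, at least 50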;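 further: strain carries kanamycin resistance gene driven by streptokinase promoter and grows in 40 µg/ml kanamycin; loss of luminescence reflects streptokinase promoter inhibition or plain growth inhibition; 0% = median of DMSO wells and 100% = positive control at its reference dose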
# Rtt109 Vps75: inhibitors of C. albicans Rtt109/Vps75 HAT, primary screen, biochemical, ThioGlo CoA-SH fluorescence, plate reader; purified Rtt109/Vps75, 4 h; inhibition, % at 34.9 µM; actives 0.16% (n = 330,000); AID 540336, 2011;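 active means inhibition of at least 50% in every replicate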
# Target sequence (Q5AAJ8 whole entry, looked up): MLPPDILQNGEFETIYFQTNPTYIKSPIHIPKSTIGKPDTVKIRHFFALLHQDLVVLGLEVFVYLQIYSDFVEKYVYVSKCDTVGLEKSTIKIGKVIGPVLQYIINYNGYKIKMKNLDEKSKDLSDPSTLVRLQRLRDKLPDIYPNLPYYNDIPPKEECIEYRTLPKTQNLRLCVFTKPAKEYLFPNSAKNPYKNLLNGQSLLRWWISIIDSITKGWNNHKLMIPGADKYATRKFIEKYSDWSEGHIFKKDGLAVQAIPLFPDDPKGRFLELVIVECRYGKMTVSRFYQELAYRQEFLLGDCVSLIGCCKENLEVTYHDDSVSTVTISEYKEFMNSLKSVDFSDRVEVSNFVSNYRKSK
# Platelet DG rel: inhibitors of platelet dense granule secretion, primary screen, cell-based, MLPCN, human platelets. inhibition, %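 (compounds screened at 7.5 µM in platelet-rich plasma)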. human platelet-rich plasma, SFLLRN dense granule ATP release, luminescence. actives 0.22% (n = 300,000);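 active means mean replicate score, as percent of positive control, at or above 50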
# WT yeast gro inh: growth inhibition of WT strain, primary screen, mitochondrial fusion inhibitor project, WT and mutant strains, chemical genetic; AID 1362, 2008; inhibition, % at 10 µM; mitochondrial fusion phenotypic screen; actives 2.1% (n = 190,000); in the data active means inhibition above about 58%; tested in S. cerevisiae
# PHOSPHO1 inh: PubChem AID 1565; Phosphoethanolamine/phosphocholine phosphatase (Homo sapiens), Q8TCT1; recombinant PHOSPHO1, absorbance phosphatase assay; inhibition, % at 13.3 µM; actives 1.1% (n = 290,000); in the data active means inhibition above about 60%
# Target sequence (Q8TCT1 whole entry, looked up): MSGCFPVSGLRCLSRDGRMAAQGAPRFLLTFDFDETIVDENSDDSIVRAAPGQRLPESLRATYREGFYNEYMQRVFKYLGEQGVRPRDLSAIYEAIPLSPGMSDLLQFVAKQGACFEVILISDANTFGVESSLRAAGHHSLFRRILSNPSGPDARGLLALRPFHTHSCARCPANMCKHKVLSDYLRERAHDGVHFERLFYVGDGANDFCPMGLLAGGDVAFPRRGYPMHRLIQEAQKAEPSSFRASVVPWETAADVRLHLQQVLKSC
# The depositor's hits bear a star; . = no result given. This is a sample that favours compounds with a hit; in the whole collection about 3.9% have one here.
SMILES,TPT1 inhibitor,SKKanGAS inh,Rtt109 Vps75,Platelet DG rel,WT yeast gro inh,PHOSPHO1 inh
O=C(NC(=S)NNC(=O)c1cccs1)c1ccco1,0.7,61.2*,2.2,7.6,-0.8,26.7
Cc1ccc(OCC(O)Cn2c3ccccc3c3ccccc32)cc1 (centres undefined),-0.8,-0.6,-0.1,-10.3,46.9,12.4
COc1ccc(NS(=O)(=O)c2cccc(C(=O)NNC(=O)c3cncc(Br)c3)c2)cc1,-0.9,3.2,3.2,3.8,.,.
Cc1nn2c(COc3ccc(NC(=O)C(C)C)cc3)nnc2c2ccccc12,1.1,101.7*,-5.8,16.0,-10.6,18.2
CCCCCCCCCCCCCCCCn1cc[n+](CC(C)=O)c1,.,.,111.7*,.,97.9,-0.4
CCn1cc(C(=O)O)c(=O)c2cc(F)c(N3CCN(S(=O)(=O)c4ccc5c(c4)OCCO5)CC3)cc21,-0.6,59.5*,-4.5,10.3,-20.6,42.6
CC(C)CCN(C(=S)Nc1cccc(F)c1)C(C)c1cccs1 (centres undefined),0.6,9.1,2.9,7.8,59.4*,-10.1
Cc1cc(Br)ccc1NC(=O)CN(C)C(=O)Cn1c(=O)cnc2ccccc21,-0.1,-4.0,0.3,2.0,.,-11.5
CCC(=O)c1ccc(OCC(=O)OCC(=O)N2c3ccccc3NC(=O)C2(C)C)cc1,-1.1,-18.5,-3.2,11.3,.,.
Fc1ccccc1Sc1ccccc1CNC1=NCCN1,0.3,-1.2,4.9,6.0,79.7*,27.9
CCC(Sc1nc(C)cc(C)n1)C(=O)NC1=NN=C(c2ccc(C)cc2)CS1 (centres undefined),0.6,9.8,0.3,-2.4,6.2,103.6*
O=C(NC(=S)Nc1ccc(CN2CCCCC2)cc1)c1cccc(OCc2ccccc2)c1,3.4,9.2,-0.8,5.0,71.7*,7.7
C/C(=N\NS(=O)(=O)c1ccc(Cl)c([N+](=O)[O-])c1)c1cc2ccccc2o1,-3.6,-8.1,16.8,-9.0,8.6,21.0
COc1ccc(CN2CCC(n3nccc3NC(=O)C3CC3)CC2)cc1O,-1.5,-0.8,-0.9,-2.0,.,27.6
O=c1oc2ccccc2c(O)c1Cc1cc(Cl)c2cccnc2c1O,-4.0,84.5*,-4.6,2.3,.,24.6
O=C(O)c1ccc(N2C(=O)CSC2=S)cc1,-2.9,2.5,-46.3,17.2,.,.
Cc1ccc(/C=[N+](\[O-])c2ccc(N(C)C)cc2)c2nsnc12,.,4.2,.,5.9,77.2*,11.2
CCCn1c(SCC(=O)c2cc(C)n(C3CC3)c2C)n[nH]c1=O,.,.,2.6,.,.,.
CC(=O)NCc1ccc(-c2nc3ccccc3s2)cc1,3.0,6.2,.,25.9,14.2,42.8
CCOc1ccc(/C=C2\SC(=S)N(CC(=O)Nc3ccccn3)C2=O)cc1,1.0,13.9,-9.9,3.7,.,1.0
COc1ccc(CC(=O)N2CCN(C(=O)Cc3ccc(OC)cc3)CC2)cc1,1.6,-0.8,-36.7,-2.0,10.2,10.9
Oc1cc(O)c(CN2CCOCC2)cc1CN1CCOCC1,.,.,101.2*,.,.,.
C#C[C@]1(O)CC[C@H]2[C@@H]3CCc4cc(OC5CCCC5)ccc4[C@H]3CC[C@@]21C,1.1,103.1*,-6.6,1.8,95.5*,31.7
CCOC(=O)C1=C(CSc2nc(-c3ccccc3)ccc2C#N)OC(N)=C(C#N)C1c1ccccc1 (centres undefined),20.5,31.2,-4.5,3.9,-8.9,55.6
c1ccc(-c2noc(CN3CCN(C(c4ccccc4)c4ccccc4)CC3)n2)cc1,-1.6,-4.1,.,-2.0,74.8*,2.8
SMILES,TPT1 inhibitor,SKKanGAS inh,Rtt109 Vps75,Platelet DG rel,WT yeast gro inh,PHOSPHO1 inh
S=c1[nH]nc(Cc2cccc3ccccc23)n1-c1ccccc1,0.5,-7.5,23.6,4.1,9.5,94.5*
Cc1cc(C(=O)Nc2ccc(N3CCCCC3)cc2)no1,2.1,4.2,3.2,18.5,.,32.7
Cn1c(SCCCC(=O)c2ccc(F)cc2)nnc1-c1ccncc1,2.7,-7.3,0.6,-2.6,.,52.4
Cc1ccc(S(=O)(=O)Nc2nc3ccccc3nc2Nc2cccc(S(=O)(=O)N3CCCC3)c2)cc1,-11.8,66.3*,27.5,-18.9,2.4,-22.4
CCOC(=O)CC1C(=O)NCCN1C(=O)c1cccc(OC)c1 (centres undefined),-5.6,-3.9,1.9,2.9,.,37.5
CC(C)c1ccc(C(=O)CSc2ncn[nH]2)cc1,0.9,-5.1,-8.6,2.2,1.9,100.2*
Cc1cccc(NC(=O)/C=C/c2ccc([N+](=O)[O-])s2)c1,-0.1,10.6,-3.2,-9.1,-0.1,-0.8
CC(=O)Nc1ccc(S(=O)(=O)N2CCN(C)CC2)cc1,-0.9,3.2,14.6,7.2,64.2*,-10.7
Nc1ccccc1SC/C=C/CSc1ccccc1N,-3.6,-2.3,7.3,4.4,.,9.8
c1ccc(-c2nc(N3CCN(c4ccccc4)CC3)nc(-n3ccnc3)n2)cc1,-1.0,60.5*,-5.6,4.4,67.7*,11.1
Cc1ccc(C(=O)OCC(=O)N2CCC(c3ccccc3)=N2)cc1,.,.,1.4,.,.,.
C[C@H]1CN([C@@H](C)CO)C(=O)c2cc(NC(=O)C3CCCCC3)ccc2O[C@H]1CN(C)C(=O)Nc1ccc2c(c1)OCO2,.,.,18.8,.,.,.
COc1ccc(OC(=O)c2cccc(S(=O)(=O)N3CC(C)OC(C)C3)c2)cc1 (centres undefined),.,.,-0.3,.,.,.
CCOc1ccc(-c2nnc(SCc3nc4ccccc4[nH]3)n2N)cc1,1.4,3.7,0.0,1.1,7.5,76.4*
COCCCNC(=O)C[C@H]1C[C@H](C(=O)N2CCCCC2)[C@@]2(C)c3[nH]c4cc(-c5ccco5)ccc4c3CCN2C1=O,.,.,-2.6,.,.,.
C=CCNC(=O)C(=O)Nc1cc2c3c(c1)CCC(=O)N3CCC2,1.6,-0.3,-5.7,-6.0,.,7.2
CC(C)(C)c1ccc(C(=O)NNC(=S)NC(=O)c2cccnc2)cc1,-1.7,100.0*,1.3,-3.9,.,-68.2
Cc1ccc(NC(=S)NCCC(c2ccccc2)c2ccccc2)c(C)c1,0.9,65.8*,5.1,-1.3,65.1*,13.9
CC1CCCC(NC(=O)COC(=O)/C=C/c2ccc(F)cc2)C1C (centres undefined),.,.,2.3,.,.,.
CCOc1ccc2nc(NC(=O)CN3CCC(n4nnc5cc(C(F)(F)F)ccc54)CC3)sc2c1,-6.5,52.3*,6.7,-10.8,27.6,8.9
O=C(N/N=C/c1cccnc1)c1cc2ccccc2o1,-1.7,-3.0,.,4.8,-5.0,4.9
O=C(Nc1ccccc1N1CCN(C(=O)c2ccc(Cl)cc2)CC1)c1ccc([N+](=O)[O-])o1,-1.9,78.6*,2.5,-71.1,.,42.8
